An excerpt weighted towards active compounds, which were near 3.6% of everything screened.
Nrf2 activator: qHTS of Nrf2 Activators; AREc32 ARE-luciferase reporter (MCF7-derived line), luminescence, 24 h; Potency, µM (top dose mostly 46.1 µM), for the others: top-dose activation, hits mostly activators; 0.31% of 410,000 active; AID 624171, 2012; also: % of control where 0% means no effect; nearly all actives have a fitted effect of over 65% in size
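AREc32_Fluc, 1000 cells/well, OPTI-MEM + 5% FBS, o/n 37 deg C 5% CO2; 23 nL cpd by pin tool, 24 hr; Steady-Glo 30 min RT, luminescence.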
HepG2 viability: qHTS for Inhibitors of TGF-b: Cytotox Counterscreen. HepG2 CAGA-GFP viability, ATP luminescence, 18 h. Potency, µM (top dose mostly 46.1 µM), without a hit: at the highest dose activity change, negative = cytotoxicity, usual class: cytotoxic. 0.76% of 410,000 active
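CellTiter-Glo luminescence gave cytotoxicity after 18 hours at 37 degrees C. The cells were HepG2 CAGA-GFP in 1% FBS DMEM, stimulated with 500 pg/mL TGF-beta after compound addition. %Activity was normalised to no-cell wells (complete cell-killing) and DMSO (no toxicity), and curves were fitted and classified.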
TGFb SMAD3 inh: qHTS for Inhibitors of TGF-b | HepG2 CAGA-GFP TGF-b/SMAD3 reporter, GFP fluorescence, 18 h; TGF-beta stimulated, 500 pg/mL final | AID 588855, 2011 | 1.2% of 410,000 active | Potency, µM (series often up to 46.1 µM), inactives show top-dose activity, negative = inhibition, usual class: inhibitors; also: % is scaled to controls: 0 for no effect and ±100 for the full control effect; nearly all actives have a fitted effect of over 65% in size
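HEPG2 CAGA-GFP, 1000 cells/well; 2 h settle, 37 C; cpd via pin tool; TGF-b 500 pg/mL final; 18 h, 37 C; GFP imaging ex488/em500-530; %Activity normalised to -TGF-b and +DMSO controls; CRC fit, curve class.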
A549 tox: Nrf2 qHTS screen for inhibitors: counterscreen for cytotoxicity; 0.16% of 390,000 active; A549 ARE-Fluc cells, CellTiter-Fluor viability, 18-24 h; Potency, µM (top dose mostly 46 µM), without a hit: at the top dose activity change, negative = cytotoxicity, actives largely listed as inhibitors; also: % is scaled to controls: 0 for no effect and ±100 for the full control effect
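A549 ARE_Fluc cells in 5% FBS OPTI-MEM were exposed to compounds in concentration-response for 18-24 h at 37 deg C. Viability was read by CellTiter-Fluor fluorescence (Ex 405/Em 525) after 30 min, before the luciferase read.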
Nrf2 block: Nrf2 qHTS screen for inhibitors; A549 ARE-Fluc reporter, luciferase luminescence, 18-24 h; Potency, µM (titrated, usually from 46 µM), inactives show at the top dose activity change, negative = inhibition, hits mostly inhibitors; 2.1% of 360,000 active; AID 504444, 2011; also: % is scaled to controls: 0 for no effect and ±100 for the full control effect; nearly all actives have a fitted effect of over 60% in size
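Quantitative HTS in A549 cells stably bearing an antioxidant response element-firefly luciferase construct. Inhibition of Nrf2-driven transcription was scored by luminescence after 18-24 h of compound exposure at 37 °C.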
* = called active by the depositor; ? = inconclusive; · = no result shown. Calls follow the shape of the dose curve; as a rule, active = well fitted curve in the direction sought with a large enough effect; inconclusive = small, poorly fitted or top-dose-only effect, or another doubt; inactive = no such curve, though single readings can be large; an effect the other way counts as inactive or inconclusive. Potency is read from the fitted curve at half-maximal effect.

SMILES	Nrf2 activator	HepG2 viability	TGFb SMAD3 inh	A549 tox	Nrf2 block
COCCNC(=O)/C(C#N)=C/C=C/c1ccccc1[N+](=O)[O-]	?	-7.0%	20µM*	-3.7%	2.9%
Cn1c(NC(=O)c2ccc(F)cc2)c(-c2ccccn2)c(=O)c2ccccc21	0.2%	4.7%	-11.9%	-0.6%	13.6%
CCCCCCSc1ccc([C@@H]2[C@@H]3C(=O)N(CC)C(=O)[C@@H]3[C@]3(C(=O)OC)CCCCN23)cc1	0.1%	-19.1%	-22.2%	16.3%	-23.4%
CCOC(=O)c1c(Nc2cccc(C(=O)OC)c2)nnc(-c2ccccc2)c1-c1ccccc1	0.2%	-16.9%	-0.8%	-18.1%	?
O=S(=O)(Nc1cccc2cccnc12)c1ccccc1Br	·	-40.2%	6.31µM*	-15.7%	?
Cc1ccc(-n2ncc3c(N4CCCC4)ncnc32)c(C)c1	0.2%	-12.4%	4.7%	-5.4%	24.7%
CCN1C(C(=O)c2ccccc2)=C(OC(=O)c2ccccc2OC)c2ccccc2S1(=O)=O	-1.7%	4.47µM*	10µM*	?	?
Cc1ccc(C(=O)Nc2nc(C(N)Cc3ccc(C(F)(F)F)cc3)cs2)cc1 (configuration not stated)	4.5%	17.8µM*	?	·	·
CCn1cc(C(=O)N2CCN(c3cccc(Cl)c3)CC2)c(=O)c2cc(S(=O)(=O)N3CCC(C)CC3)ccc21	0.1%	-32.3%	12.6µM*	-3.5%	20.6µM*
CCOc1ccc(-c2cn3c(n2)sc2cc(C(=O)NCCCN4CCCCC4)ccc23)cc1	4.8%	2.51µM*	-0.5%	-0.2%	-27.2%
Cc1ccc(NC(=O)Nn2cnnc2)cc1Cl	-0.7%	1.5%	0.1%	0.2%	2.3%
C[C@@H]1CN([C@@H](C)CO)C(=O)c2cc(NC(=O)Nc3ccc(F)cc3)ccc2O[C@@H]1CN(C)Cc1ccc(Oc2ccccc2)cc1	-1.6%	15.8µM*	?	?	?
CCCCNC(=O)C(Sc1ccccc1)c1ccccc1 (configuration not stated)	-0.3%	12.1%	-34.1%	-8.1%	-3.7%
CCCCNC(=S)NNC(=O)c1c(Cl)c(C)nn1C	-0.5%	-25.0%	2.7%	1.1%	5.4%
O=C(NCCN1CCCC1)c1ccc(Cl)cc1Cl	0.1%	10.5%	-1.2%	0.5%	2.8%
CCN(CC)S(=O)(=O)c1cccc(C(=O)N/N=C/c2ccc(O)c(O)c2O)c1	-0.5%	-40.2%	?	-1.5%	-27.9%
O=c1c2ccccc2sc2ccc(C#CC3(O)CCCCC3)cc12	-1.4%	-71.7%	?	0.5%	20.6µM*
CC(C)C[C@@H](CN1CCC[C@@H]1CN1C(=S)NC[C@@H]1Cc1ccccc1)N1C[C@H](Cc2ccc(O)cc2)N(CC2CCCCCC2)C1=S	-1.1%	-80.5%	?	·	·
COc1ccccc1NC(=O)CSc1nc(O)cc(=O)n1-c1ccccc1OC	-0.6%	-23.6%	30.6%	28.8%	13.4%
C/C(=N\NC(=O)CSCc1ccc([N+](=O)[O-])cc1)c1cccc(Br)c1	-0.2%	0.1%	-14.9%	-16.0%	23.1µM*
O=C1/C(=C/c2cccnc2)CC/C1=C\c1cccnc1	0.8%	-13.2%	6.8%	-2.6%	?
CCC(CC)C1C(C#N)=C(N)Oc2n[nH]c(-c3ccccc3)c21 (configuration not stated)	15.2%	8.91µM*	?	-15.1%	-4.4%
Cc1ccc(Cn2cc(CCC(=O)NCC(C)c3ccccc3)c3ccccc32)cc1 (configuration not stated)	2.2%	-14.7%	?	?	18.4µM*
CN(C)c1nc(Nc2ccc(F)cc2)nc(Oc2ccc(F)cc2)n1	9.2%	-20.9%	?	14.5%	-16.3%
CCC(=O)Nc1ccc(C(=O)NNC(=O)COc2cccc(C)c2)cc1	4.2%	10.3%	-4.8%	2.2%	-2.1%
SMILES	Nrf2 activator	HepG2 viability	TGFb SMAD3 inh	A549 tox	Nrf2 block
Cc1cccc2cc(C#N)c(NCCNC(=O)NC3CCCCC3)nc12	0.3%	8.2%	-3.6%	-10.0%	9.2µM*
CCC(C)N(CCNC(=O)c1ccc2c(c1)NC(=O)c1ccccc1S2)C1CCCCC1 (configuration not stated)	-0.9%	11.2µM*	?	?	-1.9%
Cc1cc(C)c2c(NC(=O)CCl)nn(C)c2n1	?	-12.7%	-3.4%	?	?
Cc1ccc(NC(=O)CN2C(=O)NC(Cc3c[nH]c4ccccc34)C2=O)cc1S(=O)(=O)N1CCCCC1 (configuration not stated)	0.3%	-7.0%	10µM*	-5.9%	?
COc1ccc2c(c1)c(C(C)=O)c(C)n2-c1ccccc1	-0.1%	-1.9%	3.3%	9.0%	?
CC(=O)Nc1nc2c(ccc3ccccc32)s1	?	-52.5%	?	0.2%	?
S=C(NCc1ccco1)N1CCN(c2nc(-c3ccccc3)cs2)CC1	3.8%	-15.7%	-31.3%	4.4%	?
COC(=O)c1ccc(NS(=O)(=O)c2cc3c4c(c2)CCC(=O)N4CCC3)cc1	5.0%	-31.2%	4.1%	0.1%	23.1µM*
COc1ccc(/C(N)=N/OC(=O)c2cccs2)cc1OC	?	10.0%	0.8%	-11.7%	?
S=C(Nc1ccc(Nc2ccccc2)cc1)NC1CCCCCC1	4.1%	-22.1%	?	?	18.4µM*
CC(C)CC(=O)NC(c1ccccc1)c1c(O)ccc2ccccc12 (configuration not stated)	0.4%	-3.8%	?	-3.2%	-26.0%
Cc1ccc(-c2cc(-c3ccccc3)c3c(N)c(S(C)(=O)=O)sc3n2)cc1	2.3%	-0.4%	-5.0%	11.3%	13µM*
O=C(CCN1C(=O)C2C3C=CC(C4CC34)C2C1=O)Oc1cccc2cccnc12 (configuration not stated)	?	6.31µM*	5.01µM*	-1.3%	6.5%
COc1cc(C(=O)Nc2ccc3oc(-c4ccc(C)c(Br)c4)nc3c2)cc(OC)c1OC	0.4%	0.9%	-11.2%	-0.3%	-22.8%
Cc1ccc(-c2csc(NC(=O)c3cccc(C)c3)c2C(=O)O)cc1	-1.1%	-19.2%	3.7%	-18.0%	7.31µM*
O=C(NNC(=S)NC(=O)c1ccccc1[N+](=O)[O-])c1ccccc1O	-0.3%	-4.5%	5.5%	4.3%	11.9%
CN(c1ccccc1)S(=O)(=O)c1cccc(C(=O)Nc2ccc(N3CCOCC3)cc2)c1	3.8%	-22.6%	15.4%	-3.5%	14.6µM*
COc1ccc(CNc2nc3ccccc3n2Cc2ccc(Cl)cc2)cc1OC	3.7%	-35.6%	14.1µM*	-15.8%	23.1µM*
COc1ccc(Cn2c(C(=O)O)c(CNCc3ccc(OC)cc3OC)c3ccc(C)cc32)cc1	4.4%	1.8%	-11.0%	13µM*	?
CCN1C(=O)C(=O)c2cc(C)ccc21	4.7%	0.7%	-1.0%	-3.5%	4.3%
Nc1c(C(=O)Nc2ccc(OC(F)(F)F)cc2)sc2nc(-c3ccncc3)ccc12	6.3%	-50.6%	?	-4.3%	6.51µM*

Screens (PubChem BioAssay)
